Assay [1] can be described thus: ATG_TAL_CIS: Attagene CIS-FACTORIAL HepG2 Assay for human TAL Basal Promoter (AID 2282966).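 Note: background control endpoint measuring basal TAL promoter reporter mRNA not a specific factor.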 As to conditions: HepG2 Attagene cis-factorial TAL promoter reporter; actives raise or lower the signal. The method in brief:
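After 24 hours of chemical exposure, transfected HepG2 cells yielded RNA that was converted to 6-FAM-labelled, HpaI-digested reporter fragments for capillary electrophoresis. Values derive from bidirectional fitting against DMSO controls.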

A short description of assay [2]: ATG_TGFb_CIS: Attagene CIS-FACTORIAL HepG2 Assay for human Transforming Growth Factor (TGF) (AID 2282967). As to conditions: HepG2 Attagene CIS TGFb reporter, mRNA transcription; actives raise or lower the signal. The method, boiled down:
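HepG2 cells transiently transfected with cis-promoter-driven multiple reporter units measure endogenous TF activity; reporter mRNA quantified at 24 h by RT-PCR, FAM labeling, HpaI digestion and capillary electrophoresis. Bidirectional fit vs DMSO.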

Assay [3] can be described thus: ATG_VDRE_CIS: Attagene CIS-FACTORIAL HepG2 Assay for human Vitamin D Receptor Element (VDRE) (AID 2282968). As to conditions: HepG2 VDRE cis-reporter transcription, actives raise or lower the signal. The method in brief:
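Readout is VDRE-driven reporter mRNA reflecting endogenous factor activity in human HepG2 cells, sampled 24 h post-dose. Quantification used labelled RT-PCR products separated by capillary electrophoresis; bidirectional analysis relative to DMSO.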

For assay [4], the target named is X-box-binding protein 1 (Homo sapiens) (UniProt P17861). The experiment in a line: ATG_Xbp1_CIS: Attagene CIS-FACTORIAL HepG2 Assay for human X-box Binding Protein 1 (XBP1) (AID 2282972). As to conditions: HepG2 XBP1 cis-element reporter, Attagene multiplex; actives raise or lower the signal. The method in brief:
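Read-out: fluorescent reporter mRNA fragments resolved by capillary electrophoresis after RT-PCR. Human HepG2 liver cells carried transfected cis-promoter reporter units and were exposed to chemicals for 24 hours. Gain or loss of signal fitted relative to DMSO baseline.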

Assay [5] is described as follows: ATG_M_19_TRANS: Attagene TRANS-FACTORIAL HepG2 Assay for M19 Transcription Factor (Internal Marker) (AID 2282974; active = hit-call score of the fitted dose curve at least 0.9, where 1 is the maximum). As to conditions: HepG2 Attagene TRANS-FACTORIAL M19 internal marker reporter. The method, boiled down:
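HepG2 transiently transfected with GAL4-UAS multiplex reporter constructs, exposed 24 h; reporter RNA quantified by RT-PCR, 6-FAM labeling, HpaI digestion and capillary electrophoresis; internal background marker fitted upward versus DMSO.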

Assay [6] can be described thus: ATG_GAL4_TRANS: Attagene TRANS-FACTORIAL HepG2 Assay for GAL4 (Internal Marker) (AID 2282976; active = hit-call score of the fitted dose curve at least 0.9, where 1 is the maximum). As to conditions: HepG2 Attagene TRANS GAL4 internal marker reporter. The method in brief: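 First, HepG2 cells were transfected with reporter units under GAL4-UAS control. Next, they were treated with chemical for 24 h. Finally, RNA was reverse-transcribed, PCR-amplified, FAM-labelled and resolved by capillary electrophoresis, with induction scored against DMSO.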

The target in assay [7] is Hepatocyte nuclear factor 4-alpha (Homo sapiens) (UniProt P41235). The experiment in a line: ATG_HNF4a_TRANS: Attagene TRANS-FACTORIAL HepG2 Assay for human Hepatocyte Nuclear Factor 4 alpha (HNF4a) (AID 2282982; active = hit-call score of the fitted dose curve at least 0.9, where 1 is the maximum). As to conditions: HepG2 HNF4a transactivation reporter, mRNA readout. The method in brief:
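Activity of an exogenous HNF4a–Gal4 fusion scored as induced GAL4-UAS reporter transcripts after 24 h chemical exposure of transfected human HepG2 cells. Read-out via RT-PCR with 6-FAM labelling and capillary electrophoresis; rise over DMSO baseline.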

Assay [8] is described as follows: ATG_M_06_TRANS: Attagene TRANS-FACTORIAL HepG2 Assay for M06 Transcription Factor (Internal Marker) (AID 2282983; active = hit-call score of the fitted dose curve at least 0.9, where 1 is the maximum;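 note: reporter transcript level by RT-PCR then capillary electrophoresis fluorescence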). The settings on record: HepG2 Attagene TRANS M06 internal marker reporter. The method in brief:
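Background control endpoint: reporter mRNA from transiently transfected HepG2 after 24 h dosing, detected by RT-PCR with capillary electrophoresis fluorescence. Analysed for gain versus DMSO.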

The target in assay [9] is Transcriptional activator Myb (Homo sapiens) (UniProt P10242). Put plainly: ATG_Myb_CIS: Attagene CIS-FACTORIAL HepG2 Assay for human Myeloblastosis (Myb) Proto-Oncogene Transcription Factor (AID 2282986). The settings on record: HepG2 Attagene CIS-FACTORIAL Myb reporter transcription; actives raise or lower the signal. The method, boiled down: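 Transiently transfected HepG2 cells carrying a multiplexed cis-promoter reporter set report endogenous Myb activity after 24 h compound exposure. Reporter mRNA is read by RT-PCR with capillary electrophoresis of fluorescent products, fitted bidirectionally against DMSO.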
Transcriptional activator Myb (Homo sapiens), sequence (P10242 whole entry, looked up): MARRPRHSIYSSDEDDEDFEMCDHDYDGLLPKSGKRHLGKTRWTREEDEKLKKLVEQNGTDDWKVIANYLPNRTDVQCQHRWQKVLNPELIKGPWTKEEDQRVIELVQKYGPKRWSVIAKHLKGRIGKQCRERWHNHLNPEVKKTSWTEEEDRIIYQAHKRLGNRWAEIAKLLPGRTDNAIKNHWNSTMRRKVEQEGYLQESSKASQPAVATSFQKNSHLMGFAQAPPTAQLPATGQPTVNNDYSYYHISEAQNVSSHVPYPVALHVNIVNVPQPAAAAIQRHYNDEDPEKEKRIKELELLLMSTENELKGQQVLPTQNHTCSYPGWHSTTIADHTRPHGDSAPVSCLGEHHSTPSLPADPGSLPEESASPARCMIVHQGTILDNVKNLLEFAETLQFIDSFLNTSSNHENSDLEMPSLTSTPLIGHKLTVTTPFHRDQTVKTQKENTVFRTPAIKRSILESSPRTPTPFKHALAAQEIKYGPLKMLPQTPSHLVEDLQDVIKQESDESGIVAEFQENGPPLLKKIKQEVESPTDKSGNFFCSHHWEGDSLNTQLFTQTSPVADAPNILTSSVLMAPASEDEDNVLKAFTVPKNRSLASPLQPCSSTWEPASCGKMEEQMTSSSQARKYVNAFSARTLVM

The target of assay [10] is Nuclear respiratory factor 1 (Homo sapiens) (UniProt Q16656). Put plainly: ATG_NRF1_CIS: Attagene CIS-FACTORIAL HepG2 Assay for human Nuclear Respiratory Factor 1 (NRF1) Orphan Gene (AID 2282987). As to conditions: HepG2 NRF1 cis-element reporter, Attagene multiplex; actives raise or lower the signal. The method, boiled down:
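HepG2 cells transiently transfected with multiple cis-regulated reporter units, exposed 24 h. Reporter mRNAs measured by RT-PCR, fluorescent labelling, HpaI digestion and capillary electrophoresis; bidirectional fitting against DMSO.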

The target of assay [11] is Estrogen-related receptor gamma (Homo sapiens) (UniProt P62508). Put plainly: ATG_ERRg_TRANS: Attagene TRANS-FACTORIAL HepG2 Assay for human Estrogen-Related Receptor gamma (ERRg) (AID 2282977; active = hit-call score of the fitted dose curve at least 0.9, where 1 is the maximum;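 note: hits increase reporter signal over DMSO so potencies reflect activators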). As to conditions: HepG2 Attagene TRANS reporter, ERRg transactivation. The method in brief: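 Exogenous NR-Gal4 chimera activity measured as reporter transcript induction after 24 h in transiently transfected HepG2 cells. RNA reverse-transcribed, PCR-amplified, 6-FAM-labelled and resolved by capillary electrophoresis; increase over DMSO baseline.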

Assay [12] concerns the target Glucocorticoid receptor (Homo sapiens) (UniProt P04150). The experiment in a line: ATG_GR_TRANS: Attagene TRANS-FACTORIAL HepG2 Assay for human Glucocorticoid Receptor (GR) (AID 2282978; active = hit-call score of the fitted dose curve at least 0.9, where 1 is the maximum;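 note: activators score as hits since higher reporter transcript over DMSO is fitted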). As to conditions: HepG2 Attagene TRANS GR reporter, mRNA transcription. The method in brief:
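HepG2 cells transiently transfected with GAL4-UAS reporter units and exogenous GR-Gal4 chimera, dosed 24 h. Reporter mRNA by RT-PCR, FAM labeling, HpaI digest and capillary electrophoresis; gain-of-signal fit versus DMSO.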

Assay [13] addresses Bile acid receptor (Homo sapiens) (UniProt Q96RI1). The experiment in a line: ATG_FXR_TRANS: Attagene TRANS-FACTORIAL HepG2 Assay for Farnesoid X Receptor (FXR) (AID 2282979; active = hit-call score of the fitted dose curve at least 0.9, where 1 is the maximum;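 note: hits raise reporter mRNA above DMSO so AC50 marks FXR activation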). The settings on record: HepG2 Attagene TRANS FXR-GAL4 reporter transcription. The method, boiled down: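 Transient transfection of HepG2 with multiplexed GAL4-UAS reporter units; exogenous FXR-GAL4 chimera. Dose 24 h → TriZol RNA → oligo(dT) RT → PCR, 6-FAM primer extension, HpaI cut → CE. Gain vs DMSO.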

The target in assay [14] is Oxysterols receptor LXR-alpha (Homo sapiens) (UniProt Q13133). Put plainly: ATG_LXRa_TRANS: Attagene TRANS-FACTORIAL HepG2 Assay for human Liver X Receptor alpha (LXRa) (AID 2282980; active = hit-call score of the fitted dose curve at least 0.9, where 1 is the maximum). As to conditions: HepG2 Attagene TRANS reporter, LXRa transactivation. The method, boiled down:
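Transfect HepG2 with GAL4-UAS multiplex reporter constructs (TRANS format, chimeric receptor-GAL4); treat 24 h; extract RNA, reverse-transcribe, PCR-amplify, FAM-label, HpaI-digest; resolve fragments by capillary electrophoresis. Upward response vs DMSO.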

Assay [15] concerns the target Oxysterols receptor LXR-beta (Homo sapiens) (UniProt P55055). Put plainly: ATG_LXRb_TRANS: Attagene TRANS-FACTORIAL HepG2 Assay for human Liver X Receptor beta (LXRb) (AID 2282981; active = hit-call score of the fitted dose curve at least 0.9, where 1 is the maximum). The settings on record: HepG2 Attagene TRANS GAL4-LXRb reporter, mRNA. The method, boiled down:
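After 24 h chemical treatment of transfected HepG2 cells carrying exogenous NR-Gal4 chimeras, reporter mRNA was quantified by fluorescent RT-PCR and capillary electrophoresis; activity taken as increase over DMSO controls.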

A short description of assay [16]: ATG_M_32_TRANS: Attagene TRANS-FACTORIAL HepG2 Assay for M32 Transcription Factor (Internal Marker) (AID 2282984; active = hit-call score of the fitted dose curve at least 0.9, where 1 is the maximum;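 note: transcript level of a background control reporter unit measured by RT-PCR and capillary electrophoresis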). As to conditions: HepG2 Attagene TRANS M32 internal marker reporter. The method, boiled down: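 Internal background reporter in transfected HepG2: after 24 h chemical exposure, RNA reverse-transcribed, reporter cDNA amplified, fluorescently labelled and HpaI-cut, then sized by capillary electrophoresis. Gain of signal fitted against DMSO control.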

Assay [17] concerns the target Nuclear receptor subfamily 4 group A member 2 (Homo sapiens) (UniProt P43354). The experiment in a line: ATG_NURR1_TRANS: Attagene TRANS-FACTORIAL HepG2 Assay for human Nuclear Receptor Related Protein 1 (NURR1) (AID 2282985; active = hit-call score of the fitted dose curve at least 0.9, where 1 is the maximum). The settings on record: HepG2 Attagene TRANS reporter, mRNA readout. The method in brief:
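Reporter transcript induction, measured by RT-PCR with fluorescent labelling, HpaI digestion and capillary electrophoresis, after 24 hr dosing of human HepG2 cells transiently expressing an exogenous NR-Gal4 fusion with GAL4-UAS-driven reporters; DMSO as baseline.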

Inconclusive results are not listed. Active and inactive are the calls of the source. Rule for the calls, unless noted: active = hit-call score of the fitted dose curve at least 0.9, where 1 is the maximum; inactive = score below 0.9.

Hepatocyte nuclear factor 4-alpha (Homo sapiens), sequence (P41235 whole entry, looked up, the tested form may be a part): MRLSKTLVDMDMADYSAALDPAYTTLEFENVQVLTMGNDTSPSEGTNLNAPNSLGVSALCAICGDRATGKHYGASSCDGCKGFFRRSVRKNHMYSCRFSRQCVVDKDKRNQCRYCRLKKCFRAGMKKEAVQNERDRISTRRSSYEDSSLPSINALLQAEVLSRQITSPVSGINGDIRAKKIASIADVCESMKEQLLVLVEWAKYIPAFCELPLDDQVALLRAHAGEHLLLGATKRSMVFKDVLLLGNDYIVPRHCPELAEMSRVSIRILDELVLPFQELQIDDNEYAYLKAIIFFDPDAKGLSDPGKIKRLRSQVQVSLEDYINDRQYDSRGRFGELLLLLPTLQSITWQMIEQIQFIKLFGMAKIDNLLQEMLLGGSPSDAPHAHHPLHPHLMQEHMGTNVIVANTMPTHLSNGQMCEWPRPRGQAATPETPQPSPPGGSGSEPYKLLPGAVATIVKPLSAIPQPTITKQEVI
X-box-binding protein 1 (Homo sapiens), sequence (P17861 whole entry, looked up, the tested form may be a part): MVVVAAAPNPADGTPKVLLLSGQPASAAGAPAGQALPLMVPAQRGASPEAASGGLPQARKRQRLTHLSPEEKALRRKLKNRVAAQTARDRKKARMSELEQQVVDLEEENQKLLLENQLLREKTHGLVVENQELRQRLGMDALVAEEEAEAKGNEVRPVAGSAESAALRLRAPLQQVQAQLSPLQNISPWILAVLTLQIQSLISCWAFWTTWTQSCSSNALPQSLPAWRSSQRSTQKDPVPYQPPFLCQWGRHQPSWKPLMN
Glucocorticoid receptor (Homo sapiens), sequence (P04150 whole entry, looked up, the tested form may be a part): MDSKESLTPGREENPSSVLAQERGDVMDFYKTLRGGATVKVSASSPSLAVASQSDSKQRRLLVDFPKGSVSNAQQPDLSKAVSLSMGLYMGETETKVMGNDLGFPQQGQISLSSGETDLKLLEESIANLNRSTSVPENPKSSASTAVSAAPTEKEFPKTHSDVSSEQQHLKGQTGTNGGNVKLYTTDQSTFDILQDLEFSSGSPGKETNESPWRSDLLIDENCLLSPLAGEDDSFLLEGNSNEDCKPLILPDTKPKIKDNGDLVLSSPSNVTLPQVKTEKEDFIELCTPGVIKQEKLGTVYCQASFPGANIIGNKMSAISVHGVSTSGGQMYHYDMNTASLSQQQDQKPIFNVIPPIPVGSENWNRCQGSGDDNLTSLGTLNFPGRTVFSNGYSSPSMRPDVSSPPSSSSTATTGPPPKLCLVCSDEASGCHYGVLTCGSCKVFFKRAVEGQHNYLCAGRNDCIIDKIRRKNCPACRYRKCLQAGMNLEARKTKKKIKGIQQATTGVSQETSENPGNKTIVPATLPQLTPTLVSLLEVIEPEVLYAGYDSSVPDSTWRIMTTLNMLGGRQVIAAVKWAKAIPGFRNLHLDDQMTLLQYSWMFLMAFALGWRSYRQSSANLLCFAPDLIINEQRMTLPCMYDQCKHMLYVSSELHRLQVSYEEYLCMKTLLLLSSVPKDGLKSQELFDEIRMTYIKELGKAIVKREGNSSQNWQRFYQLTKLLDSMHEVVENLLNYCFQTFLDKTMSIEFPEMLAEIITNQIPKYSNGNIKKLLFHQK
Oxysterols receptor LXR-beta (Homo sapiens), sequence (P55055 whole entry, looked up, the tested form may be a part): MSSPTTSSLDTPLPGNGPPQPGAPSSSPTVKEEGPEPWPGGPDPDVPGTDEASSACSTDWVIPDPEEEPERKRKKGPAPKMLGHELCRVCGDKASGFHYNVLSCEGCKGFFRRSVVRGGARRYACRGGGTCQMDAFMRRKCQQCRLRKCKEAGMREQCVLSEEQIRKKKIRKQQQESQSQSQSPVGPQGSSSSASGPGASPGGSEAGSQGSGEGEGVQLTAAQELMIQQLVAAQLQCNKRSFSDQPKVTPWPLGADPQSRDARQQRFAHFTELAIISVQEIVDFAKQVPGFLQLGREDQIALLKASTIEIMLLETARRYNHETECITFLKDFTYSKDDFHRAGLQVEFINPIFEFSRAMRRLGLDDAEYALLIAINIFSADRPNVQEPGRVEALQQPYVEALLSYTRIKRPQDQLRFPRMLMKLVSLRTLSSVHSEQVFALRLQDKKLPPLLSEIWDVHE
Oxysterols receptor LXR-alpha (Homo sapiens), sequence (Q13133 whole entry, looked up, the tested form may be a part): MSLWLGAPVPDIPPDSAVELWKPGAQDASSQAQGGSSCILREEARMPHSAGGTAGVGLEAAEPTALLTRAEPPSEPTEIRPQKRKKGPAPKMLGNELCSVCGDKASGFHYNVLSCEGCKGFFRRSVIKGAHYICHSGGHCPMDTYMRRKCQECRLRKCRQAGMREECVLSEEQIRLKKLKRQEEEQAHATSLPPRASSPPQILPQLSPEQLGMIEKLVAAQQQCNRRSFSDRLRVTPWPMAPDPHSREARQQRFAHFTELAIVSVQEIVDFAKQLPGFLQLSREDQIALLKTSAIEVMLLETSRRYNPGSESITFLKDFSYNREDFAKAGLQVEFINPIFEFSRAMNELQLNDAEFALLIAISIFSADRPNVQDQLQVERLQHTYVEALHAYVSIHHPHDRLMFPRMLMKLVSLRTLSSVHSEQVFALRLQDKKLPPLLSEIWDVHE
Nuclear receptor subfamily 4 group A member 2 (Homo sapiens), sequence (P43354 whole entry, looked up, the tested form may be a part): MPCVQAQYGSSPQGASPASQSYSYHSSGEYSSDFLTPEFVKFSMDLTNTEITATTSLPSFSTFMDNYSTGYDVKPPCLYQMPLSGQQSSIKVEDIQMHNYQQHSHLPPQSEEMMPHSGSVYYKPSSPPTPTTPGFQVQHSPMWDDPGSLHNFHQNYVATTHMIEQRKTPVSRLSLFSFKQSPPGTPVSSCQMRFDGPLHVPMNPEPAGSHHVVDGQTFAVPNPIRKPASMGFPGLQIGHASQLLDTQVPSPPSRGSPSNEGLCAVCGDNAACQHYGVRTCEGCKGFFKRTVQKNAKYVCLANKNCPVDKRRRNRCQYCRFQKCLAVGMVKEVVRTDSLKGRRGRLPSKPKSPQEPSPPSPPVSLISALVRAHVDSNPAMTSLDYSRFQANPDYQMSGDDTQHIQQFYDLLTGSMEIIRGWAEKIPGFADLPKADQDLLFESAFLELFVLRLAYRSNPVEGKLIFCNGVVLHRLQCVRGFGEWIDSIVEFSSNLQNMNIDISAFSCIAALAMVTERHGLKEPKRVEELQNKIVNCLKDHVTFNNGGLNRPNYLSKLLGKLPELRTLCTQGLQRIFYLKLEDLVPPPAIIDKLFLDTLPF
Nuclear respiratory factor 1 (Homo sapiens), sequence (Q16656 whole entry, looked up): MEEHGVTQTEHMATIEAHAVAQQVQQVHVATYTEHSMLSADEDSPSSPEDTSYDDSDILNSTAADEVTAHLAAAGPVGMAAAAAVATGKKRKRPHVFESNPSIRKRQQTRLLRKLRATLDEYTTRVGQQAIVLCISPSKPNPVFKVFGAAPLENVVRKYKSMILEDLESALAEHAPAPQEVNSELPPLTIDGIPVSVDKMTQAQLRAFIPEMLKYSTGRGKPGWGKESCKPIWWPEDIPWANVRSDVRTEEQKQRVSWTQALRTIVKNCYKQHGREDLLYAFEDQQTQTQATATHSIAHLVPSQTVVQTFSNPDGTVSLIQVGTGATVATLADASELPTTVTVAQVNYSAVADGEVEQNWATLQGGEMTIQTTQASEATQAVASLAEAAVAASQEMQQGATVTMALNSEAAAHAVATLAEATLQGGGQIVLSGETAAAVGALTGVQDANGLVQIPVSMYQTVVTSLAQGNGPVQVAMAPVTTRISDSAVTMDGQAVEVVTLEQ
Bile acid receptor (Homo sapiens), sequence (Q96RI1 whole entry, looked up, the tested form may be a part): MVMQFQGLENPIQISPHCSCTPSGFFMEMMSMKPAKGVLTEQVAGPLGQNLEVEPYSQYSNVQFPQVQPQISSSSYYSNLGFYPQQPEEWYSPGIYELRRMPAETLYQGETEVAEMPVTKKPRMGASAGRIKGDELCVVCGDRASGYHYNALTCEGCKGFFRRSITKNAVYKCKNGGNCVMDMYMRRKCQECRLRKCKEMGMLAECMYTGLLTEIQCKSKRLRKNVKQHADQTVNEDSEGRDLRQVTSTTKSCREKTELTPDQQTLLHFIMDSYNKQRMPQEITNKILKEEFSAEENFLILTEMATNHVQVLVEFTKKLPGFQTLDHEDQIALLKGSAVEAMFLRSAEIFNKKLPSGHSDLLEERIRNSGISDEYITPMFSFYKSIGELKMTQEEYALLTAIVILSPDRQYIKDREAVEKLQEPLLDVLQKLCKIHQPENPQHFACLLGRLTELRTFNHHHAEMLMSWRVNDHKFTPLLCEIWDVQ

In the case of `C=C(C)C(=O)OCCOCCOCCOCCOC(=O)C(=C)C`, the compound was classed as inactive in assay [1], in assay [2], in assay [3], in assay [4], in [5] and in assay [6]. For the same compound, the call in assay [7], in assay [8], in assay [9] and in [10] was inactive.

On to `CC(C)(C)c1ccc(C(=O)O)cc1`, for which the call in [1], in [2], in assay [3], in assay [4], in [5] and in [6] was inactive. Moreover, the compound was called inactive in [9] and in assay [10].

For orientation: AC50 means the concentration at which the activity in the assay is half-maximal. Take `CCc1cc(Cc2cc(CC)cc(C(C)(C)C)c2O)c(O)c(C(C)(C)C)c1`: the outcome in assay [1], in [2], in [11], in [12], in [13] and in [14] was inactive. In addition, the compound was called inactive in assay [15], in [7], in [8], in assay [9] and in assay [10]. The AC50 is 4770 nM (active) in assay [3] and 16900 nM (active) in assay [4].

In the case of `[O-]n1ccccc1=S.[O-]n1ccccc1=S.[Zn+2]`, the compound was classed as inactive in assay [1], in assay [2], in assay [3], in assay [4], in assay [6] and in assay [14]. For the same compound, the call in [7], in assay [8], in [16], in assay [9] and in [10] was inactive.

Consider `CC1(C)O[C@@H]2C[C@H]3[C@@H]4CCC5=CC(=O)C=C[C@]5(C)[C@@]4(F)[C@@H](O)C[C@]3(C)[C@]2(C(=O)CO)O1`, for which the outcome in [1], in assay [2], in [3], in assay [4], in assay [5] and in assay [13] was inactive. Besides, the outcome in [14], in assay [15], in assay [16], in assay [17], in [9] and in assay [10] was inactive. Also, in [12], the AC50 was 488 nM (active).

Regarding `C[C@H]1O[C@@H](O[C@H]2[C@@H](O)C[C@H](O[C@H]3[C@@H](O)C[C@H](O[C@H]4CC[C@@]5(C)[C@H](CC[C@@H]6[C@@H]5C[C@@H](O)[C@]5(C)[C@@H](C7=CC(=O)OC7)CC[C@]65O)C4)O[C@@H]3C)O[C@@H]2C)C[C@H](O)[C@@H]1O`, the result in assay [1], in assay [2], in assay [5], in assay [12], in [7] and in assay [16] was inactive. For the same compound, the compound was classed as inactive in [17]. Besides, the AC50 in assay [3] was 226 nM (active); in assay [4], 141 nM (active); in assay [10] it was 3.12 nM (active).

As to `CCCCOCC`, the call in assay [1], in assay [2], in [3], in [4], in assay [6] and in assay [11] was inactive. The call in assay [17], in [9] and in assay [10] was inactive.

With `CS(=O)(=O)OCCCCOS(C)(=O)=O`, the outcome in assay [1], in assay [2], in assay [3], in assay [4], in assay [5] and in assay [8] was inactive. For the same compound, the result in assay [16], in [9] and in assay [10] was inactive.

Regarding `CCCCCCCCCCCCS(=O)(=O)Cl`, the compound was classed as inactive in assay [1], in assay [2], in assay [3], in [4], in [5] and in assay [12]. The result in assay [13], in [7], in assay [16], in assay [9] and in assay [10] was inactive.

With `CCOC(=O)CCc1ccccc1`, the outcome in assay [1], in assay [2], in assay [3], in assay [4], in assay [5] and in assay [6] was inactive. The compound was called inactive in [13], in assay [16], in [17], in assay [9] and in [10].

`O=C(O)COCC(=O)O`: the outcome in [1], in assay [2], in assay [3], in [4], in [6] and in assay [13] was inactive. Moreover, the call in assay [14], in assay [15], in assay [7], in assay [8], in assay [9] and in assay [10] was inactive.

Consider `CCCCCCCCCC(C)C=O` (configuration not stated), for which the compound was called inactive in assay [1], in assay [2], in [3], in assay [4], in assay [5] and in assay [12]. Also, the result in assay [14], in assay [16], in assay [9] and in assay [10] was inactive.

The values are drawn from PubChem BioAssay (EPA / NIEHS).
